Assay results taken from the supplement of paper PMC10646978.
± gives the standard deviation.

Assays:
Details in all cases: modulator concentration 10 µM
[1] = tested on: RAW-Dual (murine macrophage reporter line); test: NF-kB reporter (SEAP) activity fold change vs agonist alone; higher = enhanced NF-kB activity
How it was run: (§1)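 RAW-Dual murine macrophage reporter cells were seeded at 50 000 per well in 384-well plates and pre-incubated 1 hour at 37 °C with compound pin-transferred to 10 μM final. After 1 hour, a PRR agonist was added and cells incubated overnight. Supernatant NF-κB (SEAP, QUANTI-Blue, 620 nm absorbance) and IRF (Lucia luciferase, QUANTI-Luc, luminescence) signals were divided by the mean agonist-only control on the same plate to give fold change. Two replicate plates were averaged, with errors by propagation.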

[2] = tested on: RAW-Dual (murine macrophage reporter line); test: IRF reporter (Lucia luciferase) activity fold change vs agonist alone; higher = enhanced IRF activity
How it was run: as §1

[3] = tested on: RAW-Dual (murine macrophage reporter line); test: viability score (confluency relative to resting cells, overnight) (fraction); higher = more viable, active = viable (0.7 or more)
How it was run: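 A compound met the cutoff when both of two confluency masks exceeded 70% of resting cells. Those masks were made with IncuCyte software from IncuCyte images of RAW-Dual macrophages treated overnight at 10 μM final. This is the basis of the viability score, which is confluency relative to resting cells.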

[4] = agonist: CpG ODN 1826 0.5 ug/mL

Row | SMILES | NF-kB reporter [1, 4] | NF-kB reporter ([1]; agonist: LPS 0.1 ug/mL) | NF-kB reporter ([1]; agonist: MPLA […]) | IRF reporter ([2]; agonist: 3'3'-cGAMP 10 ug/mL) | IRF reporter ([2]; agonist: LPS 0.1 ug/mL) | IRF reporter ([2]; agonist: MPLA […]) | viability score [3]
1 | Cc1ccc(C(=O)NC(=S)Nc2nc(-c3cccc([N+](=O)[O-])c3)cs2)cc1C | 1.02 ± 0.12 | 0.98 ± 0.16 | 0.977 ± 0.036 | 0.931 ± 0.17 | 1.08 ± 0.094 | 1.12 ± 0.13 | 1 (active)
2 | COc1cc(C(=O)O)ccc1NC(=O)[C@@H]1N[C@@H](CC(C)(C)C)[C@](C#N)(c2ccc(Cl)cc2F)[C@H]1c1cccc(Cl)c1F | 0.35 ± 0.03 | 0.513 ± 0.052 | 0.679 ± 0.058 | 0.608 ± 0.053 | 1.02 ± 0.21 | 0.952 ± 0.34 | 0.122 (inactive)
3 | Cl.N=C(N)NC(=O)c1nc(Cl)c(N)nc1N.O.O | 0.856 ± 0.044 | 1.01 ± 0.087 | 1.05 ± 0.065 | 1.04 ± 0.048 | 1.2 ± 0.29 | 1.3 ± 0.46 | 0.984 (active)
4 | Oc1ccc(O)cc1 | 1.33 ± 0.2 | 0.586 ± 0.41 | 0.377 ± 0.093 | 0.459 ± 0.018 | 0.58 ± 0.41 | 0.211 ± 0.13 | 0.909 (active)
5 | COc1ccc(S(=O)(=O)NCc2ccnc(-c3ccncc3)c2)cc1Cl | 0.831 ± 0.098 | 1.06 ± 0.1 | 0.964 ± 0.16 | 0.388 ± 0.02 | 0.969 ± 0.07 | 1.11 ± 0.11 | 0.999 (active)
6 | COc1ccc(C=NNc2nc(Nc3ccc(C)cc3Br)nc(N3CCOCC3)n2)c(OC)c1 | 0.238 ± 0.024 | 1.13 ± 0.13 | 1.84 ± 0.18 | 0.649 ± 0.067 | 1.67 ± 0.23 | 2.01 ± 0.27 | 1.05 (active)
7 | Cc1cccc2sc(OC3CN(C(=O)Nc4ccccc4C(F)(F)F)C3)nc12 | 0.912 ± 0.047 | 1.13 ± 0.089 | 0.872 ± 0.043 | 1.12 ± 0.065 | 1.19 ± 0.19 | 1.15 ± 0.31 | 0.981 (active)
8 | CC(C)(C)c1cc(CCC(=O)NN)cc(C(C)(C)C)c1O | 0.8 ± 0.066 | 0.816 ± 0.06 | 0.926 ± 0.096 | 0.519 ± 0.022 | 1.15 ± 0.12 | 1.24 ± 0.2 | 1.02 (active)
9 | COc1cc(C)ccc1NC(=O)Cc1csc(NC(=O)Nc2ccccc2OC)n1 | 1.32 ± 0.14 | 1.02 ± 0.074 | 0.887 ± 0.1 | 0.978 ± 0.063 | 0.793 ± 0.059 | 0.818 ± 0.26 | 1 (active)
10 | COc1ccc(-c2noc(-c3ccc(=O)n(Cc4ncc(C)c(OC)c4C)c3)n2)cc1F | 0.91 ± 0.058 | 0.944 ± 0.083 | 1.06 ± 0.073 | 0.961 ± 0.044 | 1.17 ± 0.24 | 1.31 ± 0.51 | 0.956 (active)
11 | CC(=O)N1CCC(Cn2ccc3cccnc32)CC1 | 1.04 ± 0.078 | 1.02 ± 0.11 | 0.996 ± 0.048 | 0.949 ± 0.035 | 0.957 ± 0.056 | 1.02 ± 0.11 | 0.994 (active)
12 | O=C(NN=Cc1c(O)ccc2ccccc12)c1ccccc1 | 1.48 ± 0.12 | 1.19 ± 0.08 | 1.12 ± 0.054 | 0.752 ± 0.11 | 1.23 ± 0.077 | 1.14 ± 0.12 | 0.979 (active)
13 | COc1cc(C2Oc3cc(C4Oc5cc(O)cc(O)c5C(=O)C4O)ccc3OC2CO)ccc1O (configuration not stated) | 1.11 ± 0.083 | 1.07 ± 0.057 | 1.13 ± 0.029 | 0.988 ± 0.082 | 0.93 ± 0.17 | 1 ± 0.17 | 0.981 (active)
14 | O=C1C2C3C=CC(C4CC34)C2C(=O)N1N=Cc1ccc(-c2ccc(Cl)cc2)o1 (configuration not stated) | 1.01 ± 0.14 | 1.04 ± 0.074 | 0.924 ± 0.068 | 0.968 ± 0.034 | 1.56 ± 0.26 | 1.15 ± 0.1 | 1.01 (active)
15 | CCCCc1ncc(/C=C(\Cc2cccs2)C(=O)O)n1Cc1ccc(C(=O)O)cc1.CS(=O)(=O)O | 1.08 ± 0.081 | 1.11 ± 0.055 | 1.03 ± 0.039 | 0.927 ± 0.062 | 0.973 ± 0.077 | 0.836 ± 0.079 | 1 (active)
16 | COc1cccc(CC(=O)N2CCC(Oc3ccc4ccccc4n3)C2)c1 (configuration not stated) | 0.762 ± 0.04 | 1.18 ± 0.14 | 1 ± 0.077 | 0.938 ± 0.056 | 1.18 ± 0.14 | 1.24 ± 0.25 | 1 (active)
17 | CC(C)(C)NCC(O)COc1cccc2c1CCC(=O)N2.Cl (configuration not stated) | 1.14 ± 0.17 | 1.12 ± 0.25 | 1.03 ± 0.12 | 0.941 ± 0.037 | 1.33 ± 0.26 | 1.03 ± 0.19 | 0.995 (active)
18 | Cc1ccc(OCCSc2nc3ccccc3c(=O)[nH]2)cc1C | 0.728 ± 0.2 | 1.11 ± 0.13 | 1.02 ± 0.13 | 0.886 ± 0.025 | 1.03 ± 0.22 | 1.19 ± 0.24 | 0.818 (active)
19 | Cc1ccc(OCC(=O)N2CCN(c3ccc(-n4cncn4)nn3)CC2)c(C(C)(C)C)c1 | 1.11 ± 0.13 | 0.971 ± 0.085 | 1.27 ± 0.037 | 0.964 ± 0.07 | 0.948 ± 0.099 | 0.87 ± 0.15 | 0.999 (active)
20 | COC(=O)C1=CN(CC2CCCO2)C=C(C(=O)OC)C1c1ccccc1Br (configuration not stated) | 1.08 ± 0.23 | 0.956 ± 0.094 | 1.01 ± 0.11 | 0.956 ± 0.032 | 1.18 ± 0.21 | 1.05 ± 0.11 | 0.726 (active)
21 | COC(=O)C1=C(C)NC(C)=C(C(=O)OC)C1c1ccc(-c2ccc(Cl)cc2Cl)o1 | 1.01 ± 0.081 | 0.943 ± 0.064 | 0.922 ± 0.092 | 0.872 ± 0.022 | 1.23 ± 0.11 | 1.22 ± 0.22 | 1.02 (active)
22 | CS(=O)(=O)O.Cc1c(O)cccc1C(=O)N[C@@H](CSc1ccccc1)[C@H](O)CN1C[C@H]2CCCC[C@H]2C[C@H]1C(=O)NC(C)(C)C | 0.399 ± 0.017 | 0.968 ± 0.08 | 1.29 ± 0.07 | 1.09 ± 0.056 | 1.26 ± 0.29 | 1.32 ± 0.46 | 0.987 (active)
23 | Cl.Cn1c(=N)n(CC(O)c2ccco2)c2ccccc21 (configuration not stated) | 1.05 ± 0.061 | 1.09 ± 0.077 | 0.969 ± 0.069 | 1.22 ± 0.04 | 1.46 ± 0.21 | 1.3 ± 0.18 | 0.992 (active)
24 | Cl.Cl.Cn1cc(CNCC2CCN(c3ncc(C(=O)NO)cn3)CC2)c2ccccc21 | 1.84 ± 0.11 | 1.72 ± 0.15 | 2.69 ± 0.12 | 0.067 ± 0.0071 | 0.396 ± 0.025 | 0.692 ± 0.054 | 0.0605 (inactive)
25 | CN1CCN(c2ccc(-c3cccc(NC(=O)COc4ccc(Cl)cc4)c3)nn2)CC1 | 0.24 ± 0.029 | 0.966 ± 0.053 | 0.891 ± 0.021 | 0.572 ± 0.032 | 0.946 ± 0.057 | 0.966 ± 0.081 | 0.97 (active)
26 | COc1ccc(Cl)cc1C(=O)NCCc1ccc(S(=O)(=O)NC(=O)NC2CCCCC2)cc1 | 0.75 ± 0.067 | 0.932 ± 0.056 | 0.987 ± 0.09 | 1.06 ± 0.052 | 1.36 ± 0.099 | 1.44 ± 0.15 | 1 (active)
